# Measurements taken from PubChem BioAssay (NCATS).
# Inconclusive results are not listed. Active and inactive are the calls of the source. Unless noted, calls come from the whole dose curve; as a rule, active = well fitted curve in the direction sought with a large enough effect; inconclusive = small, poorly fitted or top-dose-only effect, or another doubt; inactive = no such curve, though single readings can be large; an effect the other way counts as inactive or inconclusive.
# Assays:
# [1] = P-glycoprotein substrates identified in KB-8-5-11 adenocarcinoma cell line, qHTS therapeutic library screen (AID 1346987); note: nearly all actives have a fitted effect of over 65% in size; note: potency is the fitted concentration of half-maximal effect
# Summary of the method: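 Luminescence from CellTiter-Glo, read 5 min after addition, quantified survival of KB-8-5-11 (P-gp-overexpressing) cells exposed to compounds for 72 h. AC50 was derived from concentration-response curves.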
# [2] = molecular target: Catechol O-methyltransferase (Homo sapiens) (UniProt P21964); assay: Confirmatory Screen for Target Class Profiling of Small Molecule Inhibitors of Methyltransferases (AID 1745852; calls by dose curve; note: potency is the fitted concentration of half-maximal effect); settings: MTase-Glo luminescence, SAH detection, recombinant enzyme; measured here: COMT max response; stronger effect = lower value
# [3] = molecular target: Guanidinoacetate N-methyltransferase (Homo sapiens) (UniProt Q14353); assay: as above; settings: activity change, negative = inhibition: at 57.3 µM (top of the series) unless noted
# [4] = molecular target: Nicotinamide N-methyltransferase (Homo sapiens) (UniProt P40261); assay: as above; settings: MTase-Glo luminescence, SAH detection, recombinant enzyme; measured here: NNMT max response; stronger effect = lower value
# [5] = molecular target: Phenylethanolamine N-methyltransferase (Homo sapiens) (UniProt P11086); assay: as above; settings: MTase-Glo luminescence, SAH detection, recombinant enzyme; measured here: PNMT max response; stronger effect = lower value
# [6] = qHTS drug screen for cell cycle checkpoint inhibitors in PARPi-resistant BRCA-mutant ovarian cancer cell lines. (AID 1963452; calls by dose curve; note: potency is the fitted concentration of half-maximal effect); settings: PEO1/OlaR viability, CellTiter-Glo luminescence, 96 h; for Z-AUC: stronger effect = lower value
# Summary of the method: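 PEO1, PEO4 and PEO1/OlaR ovarian cancer cells, 600 per well, exposed 96 h at 37C to a dilution series. Viability read by CellTiter-Glo luminescence, normalized to DMSO and empty wells; activity summarized as Z-AUC.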
# [7] = test system: HaCat; assay: Cytotoxic Profiling of Annotated Libraries Using Quantitative High-Throughput Screening (AID 1296008); settings: Five cell lines viability, CellTiter-Glo ATP luminescence, 48-72 h; max response: stronger effect = lower value; note: nearly all actives have a fitted effect of over 60% in size; note: potency is the fitted concentration of half-maximal effect; for max response: % is set by controls: 0 for no effect and ±100 for the full control effect
# Summary of the method: (§1)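 Compounds were pin-transferred onto cells and incubated 48 or 72 hr at 37 degree Celsius, 95% humidity. CellTiter-Glo was added, plates sat 10 min at room temperature, then ATP-coupled luminescence was imaged as the viability read-out.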
# [8] = test system: CAOV3; assay: Primary qHTS to identify gynecologic anti-cancer compounds using libraries of approved drugs and bioactive compounds (AID 1345084); settings: Gynecologic cancer cell panel viability, ATPlite luminescence, 48 h; series mostly up to 57.5 µM; note: nearly all actives have a fitted effect of over 55% in size; note: potency is the fitted concentration of half-maximal effect
# Summary of the method: (§2)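 Cells, 1,000 per well, were allowed to settle for 16 h at 37 C before compound addition. Five concentrations were tested for 48 h, and viability was read by ATPlite luminescence after 15 min at room temperature.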
# [9] = test system: SKOV3; assay: as above; settings: Gynecologic cancer cell panel viability, ATPlite luminescence, 48 h; series mostly up to 57.5 µM
# Summary of the method: as §2
# [10] = Primary redox qHTS assay for identification of artifact compounds. (AID 1845223); note: potency is the fitted concentration of half-maximal effect
# Summary of the method: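 Redox-cycling detection via DTT (250 uM final) oxidation coupled to Amplex Red (25 uM)/HRP (250 mU/mL) in HBSS. 15 min preincubation plus 30 min after DTT, room temperature. Ex/Em 525/598 nm; 4-parameter Hill fit against DMSO and 10 uM DA3003.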
# [11] = qHTS to identify inhibitors of the type 1 interferon - major histocompatibility complex class I in skeletal muscle: primary screen against the NCATS Mechanism Interrogation Plate v5.0 (MIPE) Libary (AID 1347411);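 note: plate controls were vehicle for no effect and reference inhibitor for full effect; nearly all actives have a fitted effect of over 65% in size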
# Summary of the method: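 Seed engineered human myoblasts (HLA-B HiBit) in medium without dexamethasone containing 4 ng/ml IFN-beta; after 1 hr add compound titrations (top 46 uM final). Incubate 24 hrs at 37 C, lyse 10 min with HiBiT reagent, read luminescence.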
# [12] = molecular target: Cytochrome P450 2C9 (Homo sapiens) (UniProt P11712); assay: Cytochrome P450 family 2 subfamily C member 9 (CYP2C9) small molecule antagonists: luciferase biochemical (cell-free) qHTS assay (AID 1645842; active = well fitted curve in the direction sought with a large enough effect in the repeat runs; an effect the other way counts as inactive or inconclusive; note: nearly all actives have a fitted effect of over 55% in size; note: potency is the fitted concentration of half-maximal effect; for activity change, negative = inhibition: % is set by controls: 0 for no effect and ±100 for the full control effect)
# Summary of the method: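 P450-Glo CYP2C9 system: proluciferin substrate with enzyme in mix containing 0.4% BSA, 10 min at room temperature, then NADPH regeneration solution added and incubated 1 h at 37C. Detection reagent stopped reaction; luminescence read after 20 min as RLU.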
# [13] = test system: CRL-7250; assay: Cytotoxic Profiling of Annotated Libraries Using Quantitative High-Throughput Screening (AID 1296008); settings: Five cell lines viability, CellTiter-Glo ATP luminescence, 48-72 h; max response: stronger effect = lower value; note: nearly all actives have a fitted effect of over 60% in size; note: potency is the fitted concentration of half-maximal effect; for max response: % is set by controls: 0 for no effect and ±100 for the full control effect
# Summary of the method: as §1
# [14] = test system: NIH3T3; assay: as above; settings: Five cell lines viability, CellTiter-Glo ATP luminescence, 48-72 h; max response: stronger effect = lower value
# Summary of the method: as §1
# [15] = molecular target: N-terminal Xaa-Pro-Lys N-methyltransferase 1 (Homo sapiens) (UniProt Q9BV86); assay: Confirmatory qHTS for Inhibitors of N-terminal methyltransferase 1 (NTMT1): MTaseGlo Assay (AID 1645874);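 note: luminescence from SAH made as NTMT1 methylates SPKRIA peptide using SAM; 0% = DMSO control and -100% = no-enzyme control; nearly all actives have a fitted effect of over 65% in size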
# Summary of the method: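 Room-temperature NTMT1 reaction, 30 min, with 100 uM SAM and 1 uM SPKRIA substrate; enzyme 125 nM. Read-out: MTase-Glo luminescence, normalized to no-enzyme and DMSO controls.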
# [16] = molecular target: Cytochrome P450 2D6 (Homo sapiens) (UniProt P10635); assay: Cytochrome P450 family 2 subfamily D member 6 (CYP2D6) small molecule antagonists: luciferase biochemical (cell-free) qHTS assay (AID 1645840; active = well fitted curve in the direction sought with a large enough effect in the repeat runs; an effect the other way counts as inactive or inconclusive; note: potency is the fitted concentration of half-maximal effect; nearly all actives have a fitted effect of over 55% in size)
# Summary of the method: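 P450-Glo CYP2D6 system: proluciferin substrate converted by enzyme to luciferin, read by luminescence proportional to activity. Enzyme-substrate mix with compound 10 min at room temperature, then NADPH regeneration 1 h before detection reagent.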
# [17] = Confirmatory screen NINDS Rhodamine qHTS for Zika virus inhibitors (AID 1347161); note: potency is the fitted concentration of half-maximal effect; nearly all actives have a fitted effect of over 60% in size
# Summary of the method: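 Purified linked NS2B-NS3 protease (NS2B hydrophilic domain joined to NS3 protease by flexible linker), 25 nM in 10 mM Tris-HCl pH 8.0, 0.01% Tween 20. Compounds titrated, 15 min preincubation at room temperature; 1.5 microM Rhodamine110 substrate, FITC fluorescence change over 15 min.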
# [18] = measured here: PEO1 parental Z-AUC
# Sequence of Cytochrome P450 2C9 (Homo sapiens) (P11712 whole entry, looked up): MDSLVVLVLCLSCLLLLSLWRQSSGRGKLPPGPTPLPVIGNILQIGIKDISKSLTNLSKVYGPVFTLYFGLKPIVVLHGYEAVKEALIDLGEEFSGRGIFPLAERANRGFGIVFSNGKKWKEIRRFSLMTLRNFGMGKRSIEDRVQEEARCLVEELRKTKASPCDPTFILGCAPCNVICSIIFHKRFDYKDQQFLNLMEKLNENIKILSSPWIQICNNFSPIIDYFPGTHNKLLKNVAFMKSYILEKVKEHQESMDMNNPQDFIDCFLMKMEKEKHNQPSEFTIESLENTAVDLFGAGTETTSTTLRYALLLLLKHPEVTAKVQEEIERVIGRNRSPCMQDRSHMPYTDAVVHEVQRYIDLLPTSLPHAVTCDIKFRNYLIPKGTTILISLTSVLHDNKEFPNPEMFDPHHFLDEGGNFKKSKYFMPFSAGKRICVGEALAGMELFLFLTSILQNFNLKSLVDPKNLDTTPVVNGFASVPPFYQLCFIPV
# Sequence of Cytochrome P450 2D6 (Homo sapiens) (P10635 whole entry, looked up): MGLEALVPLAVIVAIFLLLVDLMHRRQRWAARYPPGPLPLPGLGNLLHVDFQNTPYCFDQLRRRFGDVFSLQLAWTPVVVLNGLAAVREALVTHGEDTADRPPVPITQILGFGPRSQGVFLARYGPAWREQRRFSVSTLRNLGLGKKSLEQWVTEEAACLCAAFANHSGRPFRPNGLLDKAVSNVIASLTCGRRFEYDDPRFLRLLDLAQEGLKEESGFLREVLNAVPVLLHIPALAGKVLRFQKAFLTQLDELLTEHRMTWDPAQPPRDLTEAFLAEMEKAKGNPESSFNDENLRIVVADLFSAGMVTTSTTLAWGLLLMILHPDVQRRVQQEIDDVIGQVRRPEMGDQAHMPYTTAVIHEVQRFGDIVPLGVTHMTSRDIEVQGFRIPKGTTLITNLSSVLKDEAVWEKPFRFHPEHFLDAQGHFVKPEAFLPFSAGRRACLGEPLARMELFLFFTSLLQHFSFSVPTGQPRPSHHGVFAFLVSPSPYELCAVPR
# Sequence of Nicotinamide N-methyltransferase (Homo sapiens) (P40261 whole entry, looked up): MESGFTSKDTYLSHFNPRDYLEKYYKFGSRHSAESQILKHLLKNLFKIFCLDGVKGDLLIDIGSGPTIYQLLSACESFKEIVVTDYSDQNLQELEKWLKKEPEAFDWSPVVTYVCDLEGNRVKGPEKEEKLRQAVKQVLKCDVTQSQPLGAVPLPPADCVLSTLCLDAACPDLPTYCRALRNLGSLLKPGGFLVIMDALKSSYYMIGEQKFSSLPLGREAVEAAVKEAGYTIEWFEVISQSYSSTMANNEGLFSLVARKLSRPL
# Sequence of Catechol O-methyltransferase (Homo sapiens) (P21964 whole entry, looked up): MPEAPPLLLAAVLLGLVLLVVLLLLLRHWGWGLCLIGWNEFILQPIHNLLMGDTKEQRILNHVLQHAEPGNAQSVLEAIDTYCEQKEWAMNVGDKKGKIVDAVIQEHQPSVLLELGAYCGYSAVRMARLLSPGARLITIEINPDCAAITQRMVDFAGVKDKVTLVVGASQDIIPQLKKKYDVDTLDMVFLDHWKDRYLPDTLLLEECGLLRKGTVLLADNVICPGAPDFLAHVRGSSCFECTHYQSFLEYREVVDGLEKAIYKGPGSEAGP
# Sequence of Phenylethanolamine N-methyltransferase (Homo sapiens) (P11086 whole entry, looked up): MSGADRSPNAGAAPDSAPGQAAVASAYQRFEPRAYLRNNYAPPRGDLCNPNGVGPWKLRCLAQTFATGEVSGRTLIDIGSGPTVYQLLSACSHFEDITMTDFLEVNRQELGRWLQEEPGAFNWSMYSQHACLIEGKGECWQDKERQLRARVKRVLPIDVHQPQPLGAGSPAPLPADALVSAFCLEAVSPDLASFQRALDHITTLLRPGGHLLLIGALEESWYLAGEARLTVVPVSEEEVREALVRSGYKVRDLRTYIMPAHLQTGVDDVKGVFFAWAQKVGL
# Sequence of N-terminal Xaa-Pro-Lys N-methyltransferase 1 (Homo sapiens) (Q9BV86 whole entry, looked up): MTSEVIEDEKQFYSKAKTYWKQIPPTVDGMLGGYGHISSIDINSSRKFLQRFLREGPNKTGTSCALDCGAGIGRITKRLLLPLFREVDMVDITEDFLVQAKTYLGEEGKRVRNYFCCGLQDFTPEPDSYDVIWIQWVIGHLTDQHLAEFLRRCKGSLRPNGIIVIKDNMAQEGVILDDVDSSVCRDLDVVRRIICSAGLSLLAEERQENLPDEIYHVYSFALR
compound,measurement,setting,value
CC(C)N(CCCNC(=O)Nc1ccc(C(C)(C)C)cc1)C[C@H]1O[C@@H](n2cc(Br)c3c(N)ncnc32)[C@H](O)[C@@H]1O,Potency,[1],inactive
same,activity,[2],-65.3%
same,Potency,[3],21.5 µM (active)
same,activity,[4],-73.5%
same,activity,[5],-94.2%
same,Z-AUC,[6],0.222 (inactive)
same,Z-AUC,[6]; [18],0.00626
same,Z-AUC,[6]; measured here: PEO4 Z-AUC,-0.104
same,max response,[7],-3.75% (inactive)
same,Potency,[8],inactive
same,Potency,[9],inactive
Cc1ccc(C2(COC(=O)C(C)C)CO2)c(OC(=O)C(C)C)c1 (configuration not stated),Potency,[10],inactive
same,outcome,[7],inactive
same,Potency,[9],inactive
Cn1nccc1Nc1nccc(-c2ccn([C@H](CO)c3ccc(Cl)c(F)c3)c(=O)c2)n1,Potency,[1],inactive
same,Potency,[11],inactive
same,Potency,[12],19 µM (active)
same,Potency,[10],inactive
same,Z-AUC,[6],-0.731 (inactive)
same,Z-AUC,[6]; [18],-0.241
same,Z-AUC,[6]; measured here: PEO4 Z-AUC,-0.296
same,outcome,[13],inactive
same,Potency,[8],inactive
C[C@@H]1COCCN1c1cc(C2(S(C)(=N)=O)CC2)nc(-c2ccnc3[nH]ccc23)n1 (some centres not stated),Potency,[6],2.75 µM (active)
same,Z-AUC,[6]; [18],-1.94
same,Z-AUC,[6]; measured here: PEO4 Z-AUC,-1.89
same,Potency,[7],16.6 µM (active)
same,Potency,[14],4.17 µM (active)
CCOC(=O)c1cccc(CNc2ccc(N(C)C(=O)Nc3ccccc3)cc2)c1,Potency,[12],0.601 µM (active)
same,Potency,[10],23.8 µM (active)
same,Potency,[13],1.3 µM (active)
same,max response,[7],-23.2% (inactive)
same,Potency,[9],14.1 µM (active)
COc1ccccc1NC(=O)Nc1ccc2ccccc2c1,Potency,[15],inactive
same,Potency,[10],inactive
same,max response,[7],-10% (inactive)
same,Potency,[8],inactive
same,Potency,[9],inactive
CCN1CCN(Cc2ccc(-c3cc4c(NC(C)c5ccccc5)ncnc4[nH]3)cc2)CC1 (configuration not stated),Potency,[12],inactive
same,Potency,[10],inactive
same,Potency,[7],2.91 µM (active)
same,Potency,[14],8.2 µM (active)
same,Potency,[9],3.55 µM (active)
O=C(c1ccc(F)c(F)c1Nc1ccc(I)cc1F)N1CC(O)(C2CCCCN2)C1 (configuration not stated),Potency,[1],18.4 µM (active)
same,Potency,[10],inactive
same,Potency,[13],9.2 µM (active)
same,Potency,[7],23.1 µM (active)
same,Potency,[9],20 µM (active)
CNc1ccc([N+](=O)[O-])cc1-n1cnc(-c2ccc(C(F)(F)F)cc2)c1,Potency,[16],0.756 µM (active)
same,Potency,[12],3.01 µM (active)
same,Potency,[10],inactive
same,max response,[7],-13.4% (inactive)
same,Potency,[9],inactive
CC1CCC2C(=CCC(O)C2(C)C)C1(C)Cc1c(O)cc(CO)c(C=O)c1O (configuration not stated),Potency,[17],27.3 µM (active)
same,outcome,[7],inactive
same,Potency,[8],inactive
same,Potency,[9],inactive
